In PubChem BioAssay AID1159506 (National Center for Advancing Translational Sciences (NCATS), 2015):
Over roughly 59,000 sequences, the read-out has its median near -0.00055; the lowest 2% begin near -2. Shown is part of a subset that was picked to be rich in the lowest values.

Experiment: Identification of proteins required for the processing of the EWS-FLI1 nascent transcript;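 also: robust z of luciferase light less the median z of siRNAs with the same seed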
Conditions: TC32 Ewing sarcoma NR0B1-luc vs CMV-luc (EWS-FLI1 target promoter against control promoter), 48 h; screened at 20 nM (by protocol)
Method: Ewing sarcoma (ES) cells depend on the EWS-FLI1 fusion transcription factor for cell survival. Using an assay of EWS-FLI1 activity and genome-wide siRNA screening we have identified proteins required for the processing of the EWS-FLI1 nascent transcript. Parallel genome-wide siRNA-mediated RNAi screens were conducted in Ewing sarcoma TC32 cell lines expressing a luciferase (luc) reporter protein driven by either the promoter of the EWS-FLI1 target gene NR0B1 (TC32-NR0B1-luc) or the CMV promoter (TC32-CMV-luc). Luciferase activity was assessed 48 hours post siRNA-transfection.
Twenty microl of serum-free media containing Lipofectamine RNAiMax (0.05 microl) was added to wells containing siRNA (0.8 pmol). Lipid and siRNA were allowed to complex for 45 min at ambient temperature before addition of 600 cells in RPMI-1640, 20% FBS to yield final transfection mixtures containing 20 nM siRNA in RPMI-1640, 10% FBS. Luciferase expression was measured using OneGlo (Promega, Madison, WI). The genome-wide screening campaign was conducted using Ambion's human genome library version 4.1 (Ambion, Austin TX). This library targets approximately 21000 human genes, three siRNAs per gene. Each siRNA is arrayed in an individual well of a 384-well plate. Parallel transfections were conducted in TC32-NR0B1-luc and TC32-CMV-luc cell lines and luciferase expression (OneGlo, Promega) was assayed 48 h later on a PerkinElmer Envision 2104 Multilabel plate reader (PerkinElmer, Waltham, MA). Qiagen's AllStars Negative control was incorporated on all screening plates for normalization (16 wells per plate). Qiagen, Germantown, MDsiGL4 was incorporated as a positive transfection control (16 wells per plate) on all plates. […] The raw luciferase data for the NR0B1- and CMV-luc screens were normalized and z-score-MAD transformed using standard methods (Chung et al., 2008). The miRNA-like seed sequence of every siRNA was determined and the median z-score for all siRNA sequences with the same seed sequence was calculated. This z-score was subtracted from the z-score associated with each siRNA with that seed sequence to generate a seed-adjusted z-score value (Z) that was used when the results for the three siRNAs corresponding to each gene were compared (Marine et al., 2012)

Row | Sequence | seed-corrected z-score
1 | UACUCGACCUUCUUUCACC against PPP3CB | 0.354
2 | AGAAGAUGAAUCACAGAGC against BAGE4 | -0.377
3 | UUUGUGGUUAUUCUUUUAU against CDC42EP2 | -0.0752
4 | UCUGCUGCUCGUCAAGUUC against MAP2K2 | 1.77
5 | UGUAUUUUAUGUCUCUCCC against PLAC8L1 | -0.115
6 | UUAAUGAUAGAGACUAGGA against LTC4S | -0.727
7 | UGAUGAGCGAGAAGGUACC against DLL4 | 1.41
8 | UUCGAGCUUUCUUAUGUCC against SLC12A6 | -0.303
9 | UUGACUAUAAGUAAGUCUC against STXBP5 | -2.91
10 | UUGGUUAUCCUCUAUACCC against MTERF3 | 0.193
11 | UUCUCGUUGAUCUUUUUGG against CPXCR1 | -0.131
12 | AGCUUUAUUCAGUCAGUGC against GPBAR1 | -0.579
13 | UUCAUUAUGUGGAACAUAC against CYP19A1 | -1.02
14 | UCUCUAAACAGGUCCCAAG against PDX1 | 0.0859
15 | UUGCGUUCAGGAAUAUCCG against MARK3 | 0.476
16 | AAACUGACCAUUCACUACC against DCAF12 | -10.7
17 | UAAGUUCACUGUUCCAUAU against EDEM2 | 0.761
18 | UCUGGUUAUCAGAAAACCC against PCNP | 0.114
19 | UCAACUUCCAUGAUUUUCC against IGF2BP2 | -0.332
20 | UAAUGUAGAACAUUUUGAC against LECT2 | 0.659
21 | UUAAAUACAGCUCCUGUUA against AQP11 | 0.0289
22 | AUCCAGUUAAUUCCAGAUG against NUDT1 | -3.9
23 | AAAGCUAACAUAUUGUAGU against MSGN1 | -0.0625

Row | Sequence | seed-corrected z-score
24 | UUCAUAGCCUCUUCAAUGG against SPAG7 | -1.44
25 | AAAGUCAUCAGCAAUUUGG against OR10G8 | -1.41
26 | AAUGUUAACGAUGAAGAAG against ADRB2 | 0.292
27 | UUGCAGAUCUUUUCGCACC against S100A9 | -0.59
28 | UUGGGAUUCAGGUUCCGCU against TCF3 | -0.377
29 | AACUGGAUAGGAGGACUGC against HSF5 | -0.327
30 | AACGAUGAUAGAAUUUACG against CLEC16A | -2.32
31 | AAAUCUUACAGACUGGUUC against BEX1 | -0.486
32 | UAACCUUCAACUCGCUGCC against NYNRIN | -1.01
33 | UUUGCUCCCUUCACUCUGC against DVL1 | 0.689
34 | UUCAUCACCAGCUCUUUCC against CLEC4F | -0.0692
35 | UUCUCAAUCAGCACGGCCC against GPX2 | -0.162
36 | UUGCGAUGGAAAGACAUGU against CD5 | 0.451
37 | UGGGAUAUCACCAACGACG against CCDC168 | -0.371
38 | UAUGUGCACACGGUCUUGA against NRN1 | -1.7
39 | AAAGCCCAAAUAUAGUUCC against NEUROD4 | 0.947
40 | ACUUUCACAACGAUUUUCU against RPL34P34 | -2.47
41 | UUGUUAACCAAGACAACGC against SNAPIN | 0.13
42 | UUACUGACAGUAUUUCACU against C10orf67 | -0.0381
43 | UCAUCGCCUAUGUCGAUGC against ABCC11 | 0.255
44 | UCAGGUACUCUAACACCGC against HIST1H2AC | -0.00982
45 | UCUUCUUUAUGUACCACCG against CDC37L1 | 0.00159
46 | UUCCAGCACAUAUCGACUC against TMEM8B | -2.4

Row | Sequence | seed-corrected z-score
47 | AUCGAAAUAAGUCAGAUAG against NAA25 | 0.893
48 | UGACAUUCCAAGGUUGUAG against TAS2R60 | 0.323
49 | UGUCUAACAAAUGUGGAGC against ZNF548 | 0.841
50 | AUAGGCAGCAGUGCACUCG against 5-Sep | -1.81
51 | UGGGAUUCAAGAUCUCCUC against NGEF | -3.75
52 | UCCCGAAUAACCAUUGAGC against RFX3 | -0.206
53 | ACCGUGCCCAGCAUACAUC against LOC541473 | -4.77
54 | UCCGAUGACACCAAGAGCG against REEP5 | 0.932
55 | UUUGAUACAGUAUCUACAG against DVL1 | 0.326
56 | UUUGUUGGGAUGUUGGGUG against SPATA12 | -2.1
57 | GAAUGUAGCAAAUGAGUCG against MT1H | 0.588
58 | UAAGUCGAACCUUAUCUCC against AIM2 | -0.16
59 | UCUGAUGUAAUUUCCAGUU against AARD | 0.424
60 | UUCGUUAUCAAUGCAGUAG against TUBB4B | -1.5
61 | UGACUUUAAGUUUUGGGCC against LINC00999 | 0.159
62 | AGUGGAUACAUAGCUGUCU against ZBTB45 | -0.6
63 | UAACUUCAAACCGAUUUCU against TRMU | -0.389
64 | UCACUGUUUACUUAGCGCU against HIST1H2BJ | 1.62
65 | UUUGCUGGUAUUCUUCACC against ACYP2 | 0.0336
66 | AUCUGCAUAAACUCCACGC against SCGN | -2.24
67 | UGCCGAACCACUUCCAGAG against TNRC18P2 | -1.02
68 | AUGGGAAUAGGAAAGUAUG against OR2M4 | -2.09
69 | AUACUUGCAAACAAACUCC against RREB1 | -1.3

Row | Sequence | seed-corrected z-score
70 | UAACAUAAUUAUAACCUCC against ZNF716 | 0.757
71 | AAUGUUUCAAGAAGCUGCU against MED9 | -1.82
72 | UGUUGACUCACUGUAGGCU against LOC729683 | 0.842
73 | UAAACAAUACGUCAGUGCC against OR51T1 | -0.809
74 | AGAAGGAACAUGCGUGCAG against TTC34 | 1.38
75 | UCCUUAAUUUGAUAUUUGC against MAGEA8 | -0.105
76 | UCUAUAUCUCCGUAAUUCC against TRRAP | -2.5
77 | UCCACUUAAACACUCCUCC against DCLRE1C | -2.25
78 | UCUUCGAGUGAGUCAAUGC against C10orf12 | -0.0711
79 | ACACUCAAAAUUACCAGCU against LEMD2 | -1.09
80 | UAGGAACCAGAAAUAAUCC against ATP8A2 | -0.455
81 | ACAAUAAUUAAGACAUUGC against OR4K1 | 0.433
82 | AAACUUUGGAUGUUUUUGG against PPBP | 0.549
83 | UGUCUCUCAGGCAACAGGC against PROP1 | -0.922
84 | UUCUGGAUUCUUGACCGCU against KRBOX4 | 0.0382
85 | UGAUGUACAGCUGAGGACC against ELMO2 | -2.32
86 | AAGGUGAUAAGUACAGUCA against LINC00977 | 0.26
87 | UGAAGUUAAUGGGCCCUGG against MYL12BP2 | 0.711
88 | UUGUCUAGAAAAGUCCUGG against UMODL1 | -2.58
89 | UGUUGUACCACUGUCAGAG against PPM1G | -0.406
90 | UAUCUGAGAGUGAUCCUUC against LRRC47 | 1.55
91 | UUCAUCAUCGAGGUCAUCC against DPF2 | -3.12
92 | AAACGAUCAUGGUCUCUGC against COPA | -3.42

Row | Sequence | seed-corrected z-score
93 | UAAGUUGCAUGCCUGGUCA against RIMKLA | -3.91
94 | UUCAUCUCCACAAUCACCG against MAG | -0.753
95 | UUCUCUUCAACAAGUGACA against C6orf201 | -2.08
96 | UGCAUUCCGGCUGUGAUCG against LINC00152 | -0.804
97 | UAUCUUUCUCAGGAGUUUG against OR2T10 | -0.23
98 | UUUCAGCUGCGCUCGGUUC against GOLGA6L2 | -3.72
99 | UCCUGAUCUAUCCAUAGGC against IFITM3 | -0.0222
100 | UACCAUAUUAUACACUUGC against STARD6 | -0.0986
101 | UUCGUGCUGGGUUAUCUCG against COL24A1 | 0.737
102 | UUGCCUAUCAGUAGCAGUU against RAB3D | -2.07
103 | AUAAAUGGUGGUUUAAGGU against METTL2B | -0.343
104 | UCAGUGUUGGACUCCAUGC against NR2E3 | 0.652
105 | UGUGGAAACAUUGAUCUGC against PRPF4 | -1.56
106 | UCUUGGUCCUCUGGCAGUC against TMEM116 | -0.118
107 | UGAUAUAGCCUCCAUAUGC against INVS | -0.175
108 | UUCCUUAGAAACUGCAUAC against JMY | -0.827
109 | AGUAGAAAGACCAUGCUUG against TUBB2A | 0.712
110 | UCCGUUAUUAGCAUCUGCC against 6-Mar | -0.0888
111 | UUGCGAAUGAGGUUGUAGG against PIK3C2B | -0.721
112 | AAUUUAUUCCAAACUUGUC against ME3 | -2.03
113 | AUUGGAUCAGUGGAGCUCU against SPANXN4 | 0.397
114 | UACAUGUCAAAUGAGCUCC against KIR2DL5B | -2.25
115 | UUGGUAGGCAUCGUAGUAG against CLDN2 | 0.894

Row | Sequence | seed-corrected z-score
116 | UUCCAUAUUUAUUAGAGCC against PURG | 1.54
117 | UUCUGUCCCAUAAAUAGAG against TMEM207 | -0.0552
118 | UUAAAGACUCGGUUCACUG against PLXNA3 | -1.44
119 | AUACUUGACAUCACCAACC against CDKL2 | -0.981
120 | UUUCUGAGGAGACAACUCU against ANKRD36B | 0.345
121 | UCUCAUACUUCCCAUGCCC against LSP1 | -0.209
122 | AAUGCUCCAAGACUGGAGG against PTCRA | -1.44
123 | AAUAGGAUAAAUGUUCCGG against SMURF2 | 0.293
124 | AUUGUUGUCCAUAAUAGGC against IKZF2 | -0.0322
125 | UGCUGUAUCCUCUAUAUCC against RFX5 | -0.0572
126 | UGUCUUCUAAAGUAAGUGG against ZNF77 | -2.26
127 | UUGGAAUACAUUGCCGUUC against SSR1 | -0.807
128 | UUGUGCACCACGAGAGUAG against RAB40AL | -2.28
129 | UAUUAGUCCCGGACGAAUG against SCAF8 | -0.115
130 | UGAUGUUUCGCAGGCACCG against CRHR1 | 0.0226
131 | UAUGGGUUUGUUAAAAGGC against FUT6 | -0.26
132 | UGAUCUACCUGCUUGUGCC against USP17L9P | -0.147
133 | UAUCUGUGCAGUUAAGAUG against LOC401220 | -0.155
